Measured values as given in PubChem BioAssay (NCATS).
Records with an inconclusive call do not appear. The source made the active and inactive calls. Unless noted, calls follow the shape of the dose curve; as a rule, active = well fitted curve in the direction sought with a large enough effect; inconclusive = small, poorly fitted or top-dose-only effect, or another doubt; inactive = no such curve, though single readings can be large; an effect the other way counts as inactive or inconclusive. Residues, ends and D or L forms follow the SMILES beside them. *: point of attachment. Cbz = O=C(OCc1ccccc1)*

How the values were obtained:
[1] = NS1 protein of Zika virus - qHTS assay to identify small molecule inhibitors in human HEK 293 cells (AID 1347053);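 also: plate controls were infected untreated cells for no effect and uninfected cells for full effect; nearly all actives have a fitted effect of over 55% in size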
How it was run: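 Compound-treated (1 h pre-infection) HEK 293 cells infected with ZIKV MR766, MOI = 0.5; after 24 h at 37 C, NS1 read by TR-FRET; data normalized to uninfected and infected controls.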

[2] = biological target: T1, Tyrosine-protein phosphatase non-receptor type substrate 1 (Homo sapiens) + Leukocyte surface antigen CD47 (Homo sapiens) (UniProt P78324+Q08722); assay: CD47-SIRPalpha protein protein interaction - LANCE assay qHTS validation (AID 1347057; active = well fitted curve in the direction sought with a large enough effect in the signal ratio, with a control signal flat, not every such curve was filed as active; the % refers to the signal ratio; also: 0% is about no effect)
T1 sequence (P78324 whole entry, looked up, the tested form may be a part): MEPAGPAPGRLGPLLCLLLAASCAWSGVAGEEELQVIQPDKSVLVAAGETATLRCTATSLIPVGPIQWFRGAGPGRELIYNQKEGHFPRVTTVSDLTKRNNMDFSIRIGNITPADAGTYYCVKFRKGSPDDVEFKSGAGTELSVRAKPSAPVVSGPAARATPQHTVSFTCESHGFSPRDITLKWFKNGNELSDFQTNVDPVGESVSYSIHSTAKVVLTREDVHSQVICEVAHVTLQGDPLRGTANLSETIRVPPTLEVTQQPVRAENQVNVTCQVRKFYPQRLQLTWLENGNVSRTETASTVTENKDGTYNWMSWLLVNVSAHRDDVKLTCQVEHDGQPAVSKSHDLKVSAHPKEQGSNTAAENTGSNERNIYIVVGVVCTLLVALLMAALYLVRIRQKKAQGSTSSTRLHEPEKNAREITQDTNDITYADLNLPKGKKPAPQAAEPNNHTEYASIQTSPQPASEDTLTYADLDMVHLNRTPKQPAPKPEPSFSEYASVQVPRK
T1 sequence (Q08722 whole entry, looked up, the tested form may be a part): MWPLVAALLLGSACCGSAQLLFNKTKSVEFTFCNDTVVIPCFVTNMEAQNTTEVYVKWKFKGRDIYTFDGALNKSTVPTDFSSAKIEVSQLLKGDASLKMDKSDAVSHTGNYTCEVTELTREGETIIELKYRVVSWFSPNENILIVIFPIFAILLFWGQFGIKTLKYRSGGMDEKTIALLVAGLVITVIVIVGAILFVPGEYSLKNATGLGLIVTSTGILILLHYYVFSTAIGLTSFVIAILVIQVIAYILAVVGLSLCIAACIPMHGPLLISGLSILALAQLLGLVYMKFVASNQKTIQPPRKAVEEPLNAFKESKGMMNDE
How it was run: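 Inhibition of soluble CD47/SIRPalpha ectodomain association by titrated compounds, measured as 665/615 nm time-resolved FRET ratio after sequential 30 min room-temperature incubations.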

[3] = biological target: T1, Tyrosine-protein phosphatase non-receptor type substrate 1 (Homo sapiens) + Leukocyte surface antigen CD47 (Homo sapiens); assay: CD47-SIRPalpha protein protein interaction - HTRF assay qHTS validation (AID 1347058; active = well fitted curve in the direction sought with a large enough effect in the signal ratio, not every such curve was filed as active; the % refers to the signal ratio; also: 0% is about no effect)
How it was run: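 Soluble extracellular domains (6His-CD47, Avi-tag-biotinylated SIRPalpha) in PBS pH 7.4 with 0.05% IGEPAL CA-630. Compounds were preincubated 30 min at RT with CD47 and anti-His-Eu, then SIRPalpha and SAV-XL665 were added. TR-FRET 665/615 ratio.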

[4] = biological target: T1, Tyrosine-protein phosphatase non-receptor type substrate 1 (Homo sapiens) + Leukocyte surface antigen CD47 (Homo sapiens); assay: CD47-SIRPalpha protein protein interaction - Alpha assay qHTS validation (AID 1347059);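 also: bead proximity luminescence from CD47 binding SIRPalpha after compound preincubation with SIRPalpha; % is scaled to controls: 0 for no effect and ±100 for the full control effect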
How it was run: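 AlphaScreen signal between CD47-His (12.5 nM) and biotin-SIRPalpha (25 nM) soluble extracellular domains, bead-captured via Ni-NTA and streptavidin. Compounds, in 7-point titrations, met SIRPalpha 30 min before CD47; PBS pH 7.4 with 0.05% IGEPAL.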

[5] = biological target: Parathyroid hormone/parathyroid hormone-related peptide receptor (Homo sapiens) (UniProt Q03431); assay: qHTS for PTHR1 Agonists: Optimization Screen against the NCGC LOPAC library (AID 1347079);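 also: GloSensor cAMP luminescence in HEK-293 GP2 cells expressing human PTHR1 with IBMX; 0% is about no effect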
Parathyroid hormone/parathyroid hormone-related peptide receptor (Homo sapiens), sequence (Q03431 whole entry, looked up): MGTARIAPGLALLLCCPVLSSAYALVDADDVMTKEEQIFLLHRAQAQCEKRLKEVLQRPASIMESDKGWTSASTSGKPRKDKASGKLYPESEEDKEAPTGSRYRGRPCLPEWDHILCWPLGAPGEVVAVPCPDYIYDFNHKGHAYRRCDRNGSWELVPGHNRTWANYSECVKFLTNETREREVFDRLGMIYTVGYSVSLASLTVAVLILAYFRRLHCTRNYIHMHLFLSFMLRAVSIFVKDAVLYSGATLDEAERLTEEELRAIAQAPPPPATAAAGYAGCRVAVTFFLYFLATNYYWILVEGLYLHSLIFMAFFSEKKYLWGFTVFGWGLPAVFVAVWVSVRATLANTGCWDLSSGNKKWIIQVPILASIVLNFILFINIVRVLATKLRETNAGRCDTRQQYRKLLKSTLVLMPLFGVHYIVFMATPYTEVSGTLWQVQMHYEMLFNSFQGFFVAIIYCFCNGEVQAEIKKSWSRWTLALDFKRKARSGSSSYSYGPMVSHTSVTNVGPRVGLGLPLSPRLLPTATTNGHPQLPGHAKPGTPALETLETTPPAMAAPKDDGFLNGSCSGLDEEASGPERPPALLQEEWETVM
How it was run: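 Signal increase flags agonism. GP2 cells, derived from HEK-293, express human PTHR1 and a GloSensor cAMP construct.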

[6] = biological target: N-terminal Xaa-Pro-Lys N-methyltransferase 1 (Homo sapiens) (UniProt Q9BV86); assay: qHTS Assay for Inhibitors of N-terminal methyltransferase 1 (NTMT1): LOPAC validation of the NTMT1 SAHH-coupled ThioGlo3 Assay (AID 1347143);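 also: SAH from peptide methylation measured as thiol fluorescence via SAHH coupling and ThioGlo3; nearly all actives have a fitted effect of over 70% in size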; also: potency is read from the fitted curve at half-maximal effect
N-terminal Xaa-Pro-Lys N-methyltransferase 1 (Homo sapiens), sequence (Q9BV86 whole entry, looked up): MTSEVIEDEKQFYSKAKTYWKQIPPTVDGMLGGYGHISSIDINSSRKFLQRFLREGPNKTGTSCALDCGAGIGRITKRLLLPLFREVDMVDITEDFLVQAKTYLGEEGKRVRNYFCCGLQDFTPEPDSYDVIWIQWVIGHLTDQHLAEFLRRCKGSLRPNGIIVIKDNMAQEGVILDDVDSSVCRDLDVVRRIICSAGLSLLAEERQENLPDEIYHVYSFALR
How it was run: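 NTMT1 125nM + cpds (various conc.), 1 min RT; add SAM 100uM/SAHH 10uM/ThioGlo3 15uM (addition mix). SAHH-coupled thiol detection, Ex340/Em450, t0 and 30 min RT; signal normalized to background. LOPAC 1280-cpd pilot.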

[7] = tested on: Zika virus NS2B-NS3 protease (unlinked); assay: Optimization of GU AMC qHTS for Zika virus inhibitors: Unlinked NS2B-NS3 protease assay (AID 1347151); also: nearly all actives have a fitted effect of over 80% in size; also: potency is read from the fitted curve at half-maximal effect
How it was run: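 Noncovalent complex of NS2B hydrophilic domain and NS3 protease domain, 25 nM final, in 10 mM Tris-HCl pH 8.0, 0.01% Tween 20. AMC fluorescence change over 15 min at room temperature was fitted to a 4-parameter Hill equation.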

[8] = tested on: Zika virus NS2B-NS3 protease; assay: Primary screen GU AMC qHTS for Zika virus inhibitors (AID 1347154);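 also: 0% = no-inhibitor control and -100% = no-enzyme control; nearly all actives have a fitted effect of over 70% in size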
How it was run: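 Fluorogenic AMC-substrate cleavage by noncovalent NS2B-NS3 protease complex (25 nM, pH 8.0 Tris buffer with Tween 20) followed for 15 minutes at room temperature (~20% conversion). Percent inhibition from ex340/em450 signal change, fitted by 4-parameter Hill equation.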

[9] = biological target: Lysine-specific demethylase 5B (Homo sapiens) (UniProt Q9UGL1); assay: Optimization screen for KDM5B Histone Demethylases FDH coupled qHTS against the LOPAC library (AID 1347166); conditions: KDM5B demethylation, FDH-coupled NADH fluorescence (FDH is formaldehyde dehydrogenase); at 57.5 µM (top of the series); also: 0% is about no effect
Lysine-specific demethylase 5B (Homo sapiens), sequence (Q9UGL1 whole entry, looked up): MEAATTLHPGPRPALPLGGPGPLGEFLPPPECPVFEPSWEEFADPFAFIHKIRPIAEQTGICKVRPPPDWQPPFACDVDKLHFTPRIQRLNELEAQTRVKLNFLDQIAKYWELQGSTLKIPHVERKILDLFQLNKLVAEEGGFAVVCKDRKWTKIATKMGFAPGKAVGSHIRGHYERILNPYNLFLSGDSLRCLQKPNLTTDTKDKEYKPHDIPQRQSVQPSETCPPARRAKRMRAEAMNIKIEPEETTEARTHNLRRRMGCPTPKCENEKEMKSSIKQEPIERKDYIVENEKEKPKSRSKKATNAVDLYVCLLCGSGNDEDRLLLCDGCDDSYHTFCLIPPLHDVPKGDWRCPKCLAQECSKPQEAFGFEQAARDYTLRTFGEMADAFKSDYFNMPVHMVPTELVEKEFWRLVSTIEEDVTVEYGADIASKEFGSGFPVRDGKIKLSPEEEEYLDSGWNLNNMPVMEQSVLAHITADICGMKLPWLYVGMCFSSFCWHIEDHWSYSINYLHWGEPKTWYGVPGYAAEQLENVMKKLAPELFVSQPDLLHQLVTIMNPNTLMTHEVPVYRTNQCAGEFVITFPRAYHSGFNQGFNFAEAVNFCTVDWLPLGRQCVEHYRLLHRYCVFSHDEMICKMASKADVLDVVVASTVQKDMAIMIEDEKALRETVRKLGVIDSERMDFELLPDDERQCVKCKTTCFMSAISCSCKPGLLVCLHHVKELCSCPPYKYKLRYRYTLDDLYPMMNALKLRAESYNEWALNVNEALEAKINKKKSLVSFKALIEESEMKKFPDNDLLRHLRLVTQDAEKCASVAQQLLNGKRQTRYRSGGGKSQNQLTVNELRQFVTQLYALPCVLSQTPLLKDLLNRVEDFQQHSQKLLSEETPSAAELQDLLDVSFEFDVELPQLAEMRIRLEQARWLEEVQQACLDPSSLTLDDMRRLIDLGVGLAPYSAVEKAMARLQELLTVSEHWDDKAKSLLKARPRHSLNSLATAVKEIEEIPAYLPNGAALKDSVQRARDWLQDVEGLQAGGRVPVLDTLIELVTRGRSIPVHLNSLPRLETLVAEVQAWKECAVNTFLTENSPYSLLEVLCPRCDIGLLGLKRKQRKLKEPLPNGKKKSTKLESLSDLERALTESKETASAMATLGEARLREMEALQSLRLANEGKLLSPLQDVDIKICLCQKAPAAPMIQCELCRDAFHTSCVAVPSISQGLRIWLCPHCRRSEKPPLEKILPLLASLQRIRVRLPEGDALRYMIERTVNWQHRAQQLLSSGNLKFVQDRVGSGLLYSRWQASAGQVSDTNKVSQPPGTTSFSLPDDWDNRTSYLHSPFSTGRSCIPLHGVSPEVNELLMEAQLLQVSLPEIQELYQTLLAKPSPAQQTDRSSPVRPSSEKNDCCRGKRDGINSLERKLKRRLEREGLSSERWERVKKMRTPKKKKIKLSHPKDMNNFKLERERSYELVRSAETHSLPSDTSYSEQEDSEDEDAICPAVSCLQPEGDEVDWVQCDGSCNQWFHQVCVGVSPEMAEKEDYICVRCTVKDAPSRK
How it was run: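 KDM5BDeltaAP (200nM final) in 50mM HEPES pH 7.5, 0.01% Tween-20 was preincubated with compound for 10 min at room temperature. A substrate mix of 12.5uM H3K4Me3, 25uM a-ketoglutarate, ascorbate, Fe2+, NAD+ and formaldehyde dehydrogenase was then added. NADH fluorescence (340/450 nm) was read initially and after 30 min.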

CN[C@H](CC(=O)O)C(=O)O
inactive: Potency [1] | Potency [2] | outcome [3] | Potency [4] | Potency [5] | Potency [6] | Potency [7] | Potency [8] | activity, negative = inhibition [9] -14.8%

C[C@@]1(C2CCCC2)Cc2cc(OCC(=O)O)c(Cl)c(Cl)c2C1=O
inactive: Potency [1] | Potency [2] | outcome [3] | Potency [4] | Potency [5] | Potency [6] | Potency [7] | Potency [8]

Cn1cc(C(=O)OCC2CCN(CCNS(C)(=O)=O)CC2)c2ccccc21
inactive: Potency [1] | Potency [2] | outcome [3] | Potency [4] | Potency [5] | Potency [6] | Potency [7] | Potency [8] | activity, negative = inhibition [9] -6.85%

NCCCCN=C(N)N
inactive: Potency [1] | Potency [2] | outcome [3] | Potency [4] | Potency [5] | Potency [6] | Potency [7] | Potency [8] | activity, negative = inhibition [9] -1.42%

NC1C=CC=C(C(=O)O)C1 (stereo not drawn)
inactive: Potency [1] | Potency [2] | outcome [3] | Potency [4] | Potency [5] | Potency [6] | Potency [7] | Potency [8] | activity, negative = inhibition [9] -9.6%

CC(/C=C/c1cccc(Oc2ccc(F)cc2)c1)N(O)C(N)=O (stereo not drawn)
inactive: Potency [1] | Potency [2] | outcome [3] | Potency [4] | Potency [5] | Potency [6] | Potency [7] | Potency [8] | activity, negative = inhibition [9] -9.88%

Oc1cc2c(cc1O)C(c1ccccc1)CNCC2 (stereo not drawn)
inactive: Potency [1] | Potency [2] | outcome [3] | Potency [4] | Potency [5] | Potency [7] | Potency [8]
active: Potency [6] 44.7 µM

CC1CNCCN1S(=O)(=O)c1cccc2cnccc12 (stereo not drawn)
inactive: Potency [1] | Potency [2] | outcome [3] | Potency [4] | Potency [5] | Potency [6] | Potency [7] | Potency [8] | activity, negative = inhibition [9] -12.8%

O=C(O)C1=CCCN(CCON=C(c2ccccc2)c2ccccc2)C1
inactive: Potency [1] | Potency [2] | outcome [3] | Potency [4] | Potency [5] | Potency [6] | Potency [7] | Potency [8] | activity, negative = inhibition [9] 1.04%

CC(C)[C@H](NC(=O)OCc1ccccc1)C(=O)N[C@H](C=O)Cc1ccccc1 (Cbz-Val-Phe-aldehyde)
inactive: Potency [1] | Potency [2] | outcome [3] | Potency [4] | Potency [5] | Potency [6] | Potency [7] | Potency [8] | activity, negative = inhibition [9] 6.73%

COc1ccc(CCN(C)CCc2ccc(OC)c(OC)c2)cc1OC
inactive: Potency [1] | Potency [2] | outcome [3] | Potency [4] | Potency [5] | Potency [6] | Potency [7] | Potency [8] | activity, negative = inhibition [9] 3.09%

CC(C)(C)NCC(O)COc1cccc2[nH]c(=O)[nH]c12 (stereo not drawn)
inactive: Potency [1] | Potency [2] | outcome [3] | Potency [4] | Potency [5] | Potency [6] | Potency [7] | Potency [8] | activity, negative = inhibition [9] -6.87%

NC(N)=NC(N)=Nc1cccc(Cl)c1
inactive: Potency [1] | Potency [2] | outcome [3] | Potency [4] | Potency [5] | Potency [6] | Potency [7] | Potency [8] | activity, negative = inhibition [9] -3.11%

C=CC[C@H](N)C(=O)O
inactive: Potency [1] | Potency [2] | outcome [3] | Potency [4] | Potency [5] | Potency [6] | Potency [7] | activity, negative = inhibition [9] -4.4%

CCCCCCN(CCCCCC)C(=O)Cc1c(-c2ccc(F)cc2)[nH]c2ccccc12
active: Potency [6] 79.4 µM | Potency [7] 21.2 µM
inactive: Potency [1] | Potency [2] | outcome [3] | Potency [4] | Potency [5] | Potency [8]

CC[N+](CC)(CC)CC(=O)Nc1c(C)cccc1C
inactive: Potency [1] | Potency [2] | outcome [3] | Potency [4] | Potency [5] | Potency [6] | Potency [7] | Potency [8] | activity, negative = inhibition [9] -1.53%

NC1CCN(O)C1=O (stereo not drawn)
inactive: Potency [1] | Potency [2] | outcome [3] | Potency [4] | Potency [5] | Potency [6] | Potency [7] | activity, negative = inhibition [9] -8.73%

CCCN(CCc1ccccc1)C1CCc2c(O)cccc2C1 (stereo not drawn)
inactive: Potency [1] | Potency [2] | outcome [3] | Potency [4] | Potency [5] | Potency [6] | Potency [7] | Potency [8] | activity, negative = inhibition [9] -0.152%

CCCCOc1cc(CC2CNC(=O)N2)ccc1OC (stereo not drawn)
inactive: Potency [1] | Potency [2] | outcome [3] | Potency [4] | Potency [5] | Potency [6] | Potency [7] | Potency [8]

N[C@@H](CS(=O)O)C(=O)O
inactive: Potency [1] | Potency [2] | outcome [3] | Potency [4] | Potency [5] | Potency [6] | Potency [7] | Potency [8]

NOCC(=O)O
inactive: Potency [1] | Potency [2] | outcome [3] | Potency [4] | Potency [5] | Potency [6] | Potency [7] | activity, negative = inhibition [9] -4.09%

O=C1OC(=O)C2C3CCC(O3)C12 (stereo not drawn)
inactive: Potency [1] | Potency [2] | outcome [3] | Potency [4] | Potency [5] | Potency [6] | Potency [7] | activity, negative = inhibition [9] 3.88%

N[C@@H](Cc1ccc(F)cc1)C(=O)O
inactive: Potency [1] | Potency [2] | outcome [3] | Potency [4] | Potency [5] | Potency [6] | Potency [7] | activity, negative = inhibition [9] -14.8%

CC(N)=NCCCC[C@@H](N)C(=O)O
inactive: Potency [1] | Potency [2] | outcome [3] | Potency [4] | Potency [5] | Potency [6] | Potency [7] | activity, negative = inhibition [9] -21.9%

C=CCNc1ncnc2ccc(Br)cc12
inactive: Potency [1] | Potency [2] | outcome [3] | Potency [4] | Potency [5] | Potency [6] | Potency [7] | activity, negative = inhibition [9] -0.201%
